Measurements: PubChem BioAssay (NCATS)
Inconclusive results are not listed. The source made the active and inactive calls. Calls follow the shape of the dose curve; as a rule, active = well fitted inhibition curve with a large enough effect; inconclusive = small, poorly fitted or top-dose-only effect; inactive = flat fitted curve, though single readings scatter.

How the values were obtained:
[1] = qHTS profiling for inhibitors of Plasmodium falciparum proliferation (AID 504749); also: nearly all actives have a fitted effect of over 60% in size;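 as to activity, negative = inhibition: 0% = DMSO vehicle and full inhibition = artemisinin control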; details: P. falciparum in erythrocytes, SYBR Green DNA, 72 h
Summary of the method: (§1)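 Each compound contacts P. falciparum-infected red blood cells for 72 h at 37 C; lysis buffer (Tris, EDTA, saponin, Triton X, SYBR Green I) is added and fluorescence measured next morning; values normalized to controls.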

7G8 = assay: as above; details: P. falciparum in erythrocytes, SYBR Green DNA, 72 h; series mostly up to 28.7 µM
Summary of the method: as §1

AS120 = assay: as above; details: P. falciparum in erythrocytes, SYBR Green DNA, 72 h; series mostly up to 28.7 µM
Summary of the method: as §1

CP185 = assay: as above; details: P. falciparum in erythrocytes, SYBR Green DNA, 72 h; series mostly up to 28.7 µM
Summary of the method: as §1

AA1029 = assay: as above; details: P. falciparum in erythrocytes, SYBR Green DNA, 72 h; series mostly up to 28.7 µM
Summary of the method: as §1

ATS189 = assay: as above; details: P. falciparum in erythrocytes, SYBR Green DNA, 72 h; series mostly up to 28.7 µM
Summary of the method: as §1

ATS95 = assay: as above; details: P. falciparum in erythrocytes, SYBR Green DNA, 72 h; series mostly up to 28.7 µM
Summary of the method: as §1

C2A = assay: as above; details: P. falciparum in erythrocytes, SYBR Green DNA, 72 h; series mostly up to 28.7 µM
Summary of the method: as §1

3D7 = assay: as above; details: P. falciparum in erythrocytes, SYBR Green DNA, 72 h; series mostly up to 28.7 µM
Summary of the method: as §1

[2] = at 28.7 µM (top of the series), parasite line A
[3] = at 28.7 µM (top of the series), parasite line B
Potency is read from the fitted curve at half-maximal effect.

Cc1ccc2c(Br)cc(Br)c(O)c2n1
active: Potency ([1]; parasite line B) 12.6 µM | Potency (7G8) 7.08 µM | Potency (AS120) 8.91 µM | Potency (CP185) 10 µM

C[N+]1(C)CCC(=C(c2ccccc2)c2ccccc2)CC1
inactive: Potency (AA1029) | Potency (AS120) | Potency (ATS189) | Potency (ATS95) | Potency (C2A) | Potency (CP185)

O=C(CN1CCN(Cc2ccc3c(c2)OCO3)CC1)N1c2ccccc2Sc2ccccc21
active: Potency (7G8) 7.94 µM | Potency (AS120) 10 µM | Potency (ATS189) 8.91 µM | Potency (C2A) 11.2 µM

CO[C@]12C[C@@H](COC(=O)c3cncc(Br)c3)CN(C)[C@@H]1Cc1cn(C)c3cccc2c13
inactive: activity, negative = inhibition [1, 2] -17.9% | Potency (3D7) | Potency (CP185)

COc1ccc(C(=O)c2ccccc2O)c(O)c1
inactive: activity, negative = inhibition ([1]; at 12.8 µM (top of the series), parasite line A) -29.2% | Potency (3D7) | Potency (AA1029) | Potency (ATS189) | Potency (ATS95) | Potency (C2A) | Potency (CP185)
active: Potency (7G8) 3.16 µM | Potency (AS120) 3.98 µM

Cc1cc2c(OCC(CNC(C)(C)C)OC(=O)c3ccccc3)cccc2[nH]1 (stereo not drawn)
inactive: Potency (CP185)

CC(C)[N+](C)(C)CC(O)COc1cccc2ccccc12 (stereo not drawn)
inactive: Potency (AS120) | Potency (ATS189) | Potency (ATS95)

CC1=C(C(=O)O)N2C(=O)[C@@H](NC(=O)[C@H](N)c3ccccc3)[C@H]2SC1
inactive: activity, negative = inhibition [1, 2] 3.04% | Potency (3D7) | Potency (7G8) | Potency (AA1029) | Potency (AS120) | Potency (ATS189) | Potency (ATS95) | Potency (C2A) | Potency (CP185)

OC(C#CCN1CCCC1)(c1ccccc1)c1ccccc1
inactive: activity, negative = inhibition [1, 3] -24.9% | Potency (3D7) | Potency (C2A)
active: Potency (7G8) 11.2 µM

CN1CCC[C@@H]1CCO[C@](C)(c1ccccc1)c1ccc(Cl)cc1
active: Potency (7G8) 10 µM
inactive: activity, negative = inhibition [1, 3] -15.8% | Potency (3D7) | Potency (AS120) | Potency (ATS189) | Potency (C2A) | Potency (CP185)

Cn1c(=O)c2[nH]c(Br)nc2n(C)c1=O
inactive: activity, negative = inhibition [1, 3] -4.72% | Potency (3D7) | Potency (7G8) | Potency (AS120) | Potency (ATS189) | Potency (ATS95) | Potency (C2A) | Potency (CP185)

CN1CCN(C2=Nc3ccccc3Sc3ccc(Cl)cc32)CC1
inactive: activity, negative = inhibition [1, 2] -8.05% | activity, negative = inhibition [1, 3] -25.1% | Potency (ATS189) | Potency (C2A) | Potency (CP185)

CN1CCN(c2c(F)cc3c(=O)c(C(=O)O)cn4c3c2SCC4)CC1
inactive: activity, negative = inhibition [1, 3] -29% | Potency (3D7)

Oc1ccc(Cl)cc1Cc1cc(Cl)ccc1O
active: Potency ([1]; parasite line B) 11.2 µM | Potency (7G8) 11.2 µM | Potency (AA1029) 10 µM | Potency (AS120) 7.08 µM
inactive: Potency (3D7) | Potency (C2A)

CC(=O)O[C@]1(C(C)=O)CC[C@H]2[C@@H]3C=C(Cl)C4=CC(=O)CC[C@]4(C)[C@H]3CC[C@@]21C
active: Potency ([1]; parasite line A) 12.6 µM | Potency (7G8) 11.2 µM | Potency (AA1029) 11.2 µM | Potency (AS120) 11.2 µM

CC[N+](C)(CC)CCOC(=O)C(O)(c1ccccc1)C1CCCCC1 (stereo not drawn)
inactive: activity, negative = inhibition [1, 2] -48% | Potency (AA1029) | Potency (AS120) | Potency (ATS189) | Potency (ATS95) | Potency (C2A)

CN(CCCN1c2ccccc2CCc2ccccc21)CC(=O)c1ccc(Cl)cc1
active: Potency (7G8) 1.41 µM | Potency (AA1029) 7.94 µM | Potency (AS120) 12.6 µM | Potency (ATS95) 10 µM
inactive: Potency (C2A)

Oc1c(Cl)cc(Cl)c(Cl)c1Cc1c(O)c(Cl)cc(Cl)c1Cl
active: Potency ([1]; parasite line A) 11.2 µM | Potency (7G8) 4.47 µM | Potency (AS120) 11.2 µM

Cc1cc(CC(=O)O)c(C)n1-c1ccc(Cl)cc1
active: Potency (7G8) 11.2 µM
inactive: Potency (3D7) | Potency (ATS189) | Potency (ATS95) | Potency (C2A) | Potency (CP185)

COC(=O)C(c1ccccc1Cl)N1CCc2sccc2C1 (stereo not drawn)
active: Potency (7G8) 10 µM
inactive: Potency (C2A)

CCN(CC)CCOc1ccc2c(c1)C(=O)c1cc(OCCN(CC)CC)ccc1-2
active: Potency (7G8) 7.94 µM | Potency (ATS189) 11.2 µM | Potency (C2A) 10 µM | Potency (CP185) 12.6 µM

COc1cc(N)c(Cl)cc1C(=O)NC1CCN(Cc2ccccc2)CC1
inactive: activity, negative = inhibition ([1]; at 12.8 µM (top of the series), parasite line B) -11.7% | Potency (3D7) | Potency (AA1029) | Potency (AS120) | Potency (ATS189) | Potency (ATS95) | Potency (C2A) | Potency (CP185)

CC(C)(Cc1c[nH]c2ccccc12)NCC(O)COc1ccccc1C#N (stereo not drawn)
active: Potency (7G8) 8.91 µM | Potency (AA1029) 8.91 µM

O=C(O)CCc1nc2ccccc2[nH]1
active: Potency (3D7) 0.0045 µM

NC1CCN(c2nc3c(cc2F)c(=O)c(C(=O)O)cn3-c2ccc(F)cc2F)C1 (stereo not drawn)
inactive: Potency (ATS189)

CC(C)(C)NC[C@H](O)COc1nsnc1N1CCOCC1
active: Potency (3D7) 6.31 µM | Potency (7G8) 0.631 µM | Potency (ATS189) 5.62 µM

CCCCCCCCCCCCOCCOCCOCCOCCOCCOCCOCCOCCOCCO
active: Potency (7G8) 12.6 µM
inactive: activity, negative = inhibition [1, 3] -26% | Potency (AA1029)

O=[N+]([O-])c1cccc(S(=O)(=O)NCCNS(=O)(=O)c2cccc([N+](=O)[O-])c2)c1
inactive: activity, negative = inhibition [1, 2] -25.4% | Potency (3D7) | Potency (ATS189) | Potency (ATS95) | Potency (C2A) | Potency (CP185)

CN1CCc2cccc3c2[C@H]1Cc1ccc(O)c(O)c1-3
active: Potency (3D7) 7.94 µM | Potency (7G8) 2.24 µM | Potency (AA1029) 8.91 µM | Potency (AS120) 7.94 µM | Potency (ATS95) 8.91 µM

CCCN(CCc1cccs1)[C@H]1CCc2c(O)cccc2C1
active: Potency ([1]; parasite line B) 4.47 µM | Potency (3D7) 14.1 µM | Potency (7G8) 1 µM | Potency (AA1029) 5.01 µM | Potency (AS120) 7.08 µM | Potency (ATS189) 7.94 µM | Potency (ATS95) 7.94 µM | Potency (C2A) 11.2 µM | Potency (CP185) 11.2 µM

CCNC(=O)/C=C/c1cccc(Br)c1
inactive: activity, negative = inhibition [1, 3] -15.2% | Potency (3D7) | Potency (7G8) | Potency (AA1029) | Potency (AS120) | Potency (ATS95) | Potency (C2A) | Potency (CP185)

O=S(c1cc(Cl)cc(Cl)c1O)c1cc(Cl)cc(Cl)c1O
inactive: Potency (7G8)
